Screening data (PubChem BioAssay)
Only some compounds are listed: those with a hit (about 19% of all), similar ones and a draw of the others.
TDP1 cell CPT – DT40-hTDP1 cell growth loss with CPT | chicken DT40 Tdp1-/-;hTDP1 cells + 20 nM CPT, ATP luminescence, 48 h | AID 686979 | Potency, µM (titrated, usually from 46.2 µM), most hits filed as inhibitors | 420,000 tested, 12% active; further: nearly all actives have a fitted effect of over 55% in size
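Cell growth measured by CellTiter-Glo luminescence after a minimum 48 h, 37 C compound exposure with 20 nM CPT in Tdp1-knockout DT40 cells stably expressing hTDP1, seeded 400/well; qHTS titration format.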
S-ASM inh – inhibitors of human secretory acid sphingomyelinase; Potency, µM (titrated, usually from 57.5 µM), actives largely listed as inhibitors; placental ASM, HMU-PC fluorogenic substrate, 60 min; 340,000 tested, 0.006% active
Target sequence (P17405 47-631 limits assumed): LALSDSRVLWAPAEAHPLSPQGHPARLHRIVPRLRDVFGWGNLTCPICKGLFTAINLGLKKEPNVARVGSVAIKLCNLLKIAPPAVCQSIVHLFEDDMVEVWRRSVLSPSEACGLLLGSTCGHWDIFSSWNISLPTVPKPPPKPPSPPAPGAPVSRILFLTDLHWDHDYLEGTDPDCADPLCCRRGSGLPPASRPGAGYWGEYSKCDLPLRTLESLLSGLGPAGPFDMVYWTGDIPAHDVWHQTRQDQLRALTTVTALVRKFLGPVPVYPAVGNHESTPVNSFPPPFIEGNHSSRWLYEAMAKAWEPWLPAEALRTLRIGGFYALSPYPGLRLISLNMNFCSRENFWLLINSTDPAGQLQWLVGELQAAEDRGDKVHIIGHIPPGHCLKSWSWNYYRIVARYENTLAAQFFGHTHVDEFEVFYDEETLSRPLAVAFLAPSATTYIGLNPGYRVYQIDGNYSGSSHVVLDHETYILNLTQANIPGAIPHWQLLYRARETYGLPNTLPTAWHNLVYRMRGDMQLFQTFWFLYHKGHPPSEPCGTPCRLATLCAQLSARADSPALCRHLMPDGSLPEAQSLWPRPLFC
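Fluorogenic HMU-PC substrate (9 uM final) is turned over by placental ASM in 60 min at 37 C after a 10 min compound preincubation. Reaction ended by alkaline stop (pH 10), with fluorescence read at 386/447 nm.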
HepG2 tox – counter-screen for TGF-b inhibitors: cytotoxicity in HepG2 cells; AID 588856; Potency, µM (highest dose often 46.1 µM), most hits filed as cytotoxic; HepG2 CAGA-GFP viability, ATP luminescence, 18 h; 410,000 tested, 0.76% active
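HepG2 CAGA-GFP cells (1000/well, DMEM with 1% FBS) received compound, then TGF-beta at 500 pg/mL final, and were incubated 18 hours at 37 degrees C. Viability was read by CellTiter-Glo luminescence. Media-only wells were set as complete cell-killing and DMSO as no toxicity.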
TDP1 cell noCPT – qHTS for Inhibitors of human tyrosyl-DNA phosphodiesterase 1 (TDP1): qHTS in cells in absence of CPT | DT40 Tdp1-/- hTDP1 cells, no CPT, ATP luminescence, 48 h | Potency, µM (series often up to 46.2 µM), hits mostly inhibitors | 420,000 tested, 15% active | AID 686978, 2013; further: nearly all actives have a fitted effect of over 55% in size
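DT40 Tdp1-/-;hTDP1 cells, no CPT (DMSO vehicle only), 400 cells/well; compounds pin-transferred; ≥48 hr, 37 °C; CellTiter-Glo 30 min RT dark, luminescence read.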
IL-1B inflam inh – blocks inflammasome-driven IL-1 beta release. THP-1 LPS/ATP IL-1B secretion, AlphaLISA, 16 h; hits give low values. activity change, % at 57.5 µM. 360,000 tested, 4.7% active. AID 743279; in the data active means activity change below about -50%; inconclusive means mostly about -30% to -49%
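THP-1 cells pretreated 1 hr with compounds (up to 57.5 uM final), then stimulated with LPS (250 ng/mL final) plus ATP (1.25 mM final); secreted IL-1B measured by AlphaLISA after 16 hr, decreased signal indicating inhibition.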
TGFb SMAD3 inh – inhibitors of TGF-b signaling; HepG2 CAGA-GFP TGF-b/SMAD3 reporter, GFP fluorescence, 18 h; TGF-beta stimulated, 500 pg/mL final; Potency, µM (highest dose often 46.1 µM), hits mostly inhibitors; 410,000 tested, 1.2% active; further: nearly all actives have a fitted effect of over 65% in size
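Per well, imaged GFP fluorescence of HEPG2 CAGA-GFP cells gives the signal; cells get compound, then TGF-beta (500 pg/mL final), 18 h at 37 degrees C; %Activity versus -TGF-beta and +DMSO controls.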
Numbers stand for hits; n = inactive; u = inconclusive; x = no result shown; [ ] = another dose, or the depositor's remark. Unless noted, the call rests on the fitted dose curve; in most records, active means well fitted curve in the direction sought with a large enough effect; inconclusive means small, poorly fitted or top-dose-only effect, or another doubt; inactive means no such curve, though single readings can be large; an effect the other way counts as inactive or inconclusive.

SMILES	TDP1 cell CPT	S-ASM inh	HepG2 tox	TDP1 cell noCPT	IL-1B inflam inh	TGFb SMAD3 inh
O=C(O)Cc1nn(Cc2ccc(Br)cc2F)c(=O)c2ccccc12	n	x	x	u	x	x
COc1cc(OC)c(NS(=O)(=O)c2c(C(=O)N3CCCCC3)c(C)n(C)c2C)cc1Cl	n	n	n	n	n	n
COc1cccc(NC(=O)CSc2nc3c(oc4ccccc43)c(=O)[nH]2)c1	n	n	n	23µM	n	n
CCOC(=O)c1cc(NC(=O)c2ccc(C)cc2)c(=O)n2c1oc1ccc(Cl)cc12	n	x	n	n	x	n
COc1ccc(C(=O)/C=C/C(=O)N(CC(=O)NCCC(C)C)Cc2cccs2)c(O)c1	1.84µM	n	n	u	-87.6	n
Cc1ccc(OCC(=O)NNC(=O)Cc2ccc(S(=O)(=O)N3CCOCC3)s2)cc1	n	n	n	n	n	n
Cc1ccc(F)c(S(=O)(=O)NC(=O)C2(C)CCN2C(=O)CC(c2ccccc2)c2ccccc2)c1 (stereo not given)	u	x	n	21µM	n	n
O=C(Nc1ccc2oc(=O)ccc2c1)c1cc2ccccc2o1	u	n	n	u	n	n
Cc1ccc(S(=O)(=O)N(C)C)cc1NC(=O)COC(=O)CCC1CCCCC1	n	n	n	n	n	n
O=C(/C=C/Nc1ccc(Oc2ccccc2Cl)cc1)c1ccco1	18µM	n	n	15µM	n	n
Cc1onc(NC(=O)NC(=O)c2c(Cl)cccc2Cl)c1Br	n	n	n	n	n	n
Cc1ccc(-c2nn(-c3ccccc3)cc2C=C2C(=O)CC(C)(C)CC2=O)cc1	15µM	n	n	u	n	u
CCOC(=O)c1ccc(NS(=O)(=O)c2cc(Br)cc3c2N(C(C)=O)C(C)C3)cc1 (stereo not given)	9.2µM	x	n	8.2µM	x	u
Fc1ccccc1CNc1cc(Cl)cc(Cl)c1	u	n	n	n	n	u
CC(C)CCNC(=S)Nc1ccccn1	u	n	n	23.1µM	n	u
CN(C)S(=O)(=O)c1ccc2c(c1)/C(=C/c1cc3c([nH]1)CCCC3)C(=O)N2	4.6µM	u	n	3.3µM	n	n
C/C(=N\OC(=O)Nc1ccc(Cl)cc1)c1ccc(F)c(F)c1	n	n	n	u	-86.9	n
COc1ccc(CCNC(=O)c2ccc(Cl)cc2Cl)cc1	u	n	n	n	n	n
CCOc1ccc(CNC(=O)c2ccc(Sc3ccc(C)cc3)c(NC(C)=O)c2)cc1	u	n	n	21µM	n	n
COc1ccc(OCc2ccc(-c3nc(C#N)c(NCc4cccnc4)o3)o2)cc1	u	x	n	18µM	x	n
O=C(c1ccc([N+](=O)[O-])s1)N1CCN(c2cccc(Cl)c2)CC1	21µM	n	n	21µM	-58	11µM
CCOc1ccccc1N1CCN(Cc2cnc(-c3ccccc3)[nH]2)CC1	u	n	n	23µM	u	n
CS(=O)(=O)N1CCN(c2ccccc2NC(=O)Nc2cccc(Cl)c2)CC1	u	n	n	u	n	u
CCC(=O)N1CCc2cc(OC)c(OC)cc2C1COc1ccc(F)cc1 (stereo not given)	n	n	n	u	u	n
COc1ccc(S(=O)(=O)N2CCCCCC2)cc1C(=O)N(C)Cc1c(F)cccc1Cl	u	n	n	n	n	n
SMILES	TDP1 cell CPT	S-ASM inh	HepG2 tox	TDP1 cell noCPT	IL-1B inflam inh	TGFb SMAD3 inh
CN1c2ccsc2/C(=N/Nc2ccccc2)CS1(=O)=O	4.11µM	n	n	1.3µM	u	n
COc1ccc(-c2ccc(C(=O)Nc3ccc(OC)nc3)c3occc23)c(C)c1	0.37µM	x	n	15µM	n	n
CCc1nc2ccc(C(=O)NCCCN3CCCC3=O)cn2c1N(CCC(C)C)CCN(C)C	n	x	n	n	n	n
CC(=O)N1CCC2(CCCN(c3ccncc3)C2)CC1	n	x	x	n	x	x
COc1cccc(-c2cc(C(=O)Nc3ccccc3)c3ccccc3n2)c1	u	n	n	6.5µM	n	n
COc1ccc([C@H]2[C@H](C(=O)C(C)(C)C)N3N=Cc4ccccc4C3[C@]23N=C(c2ccccc2)OC3=O)cc1OC (stereo not given in full)	n	n	n	u	n	n
CC(C)Sc1nc(-c2cccs2)nc2cc(Cl)ccc12	n	x	x	n	n	x
Oc1ccc(/C=N/NC(=S)Nc2cccnc2)c(O)c1O	9.2µM	n	n	15µM	n	n
Cc1cccc(NC(=O)/C(=C/c2cccc([N+](=O)[O-])c2)NC(=O)c2cccs2)c1	n	n	n	1.8µM	n	n
CCNC(=O)C1CCCN(C(=O)c2cc(C)oc2C)CC1 (stereo not given)	n	x	n	n	n	n
COc1ccc(NC(=O)CSc2nc(-c3ccccc3)c3ccccc3n2)cc1	n	x	n	u	x	n
CCN(CC)c1ccc(/C=C(\C#N)c2ccccn2)cc1	2.59µM	n	n	2.59µM	u	n
COC(=O)c1cc(CNC(=O)c2cccc(C)c2)cc(NC(=O)c2ccncc2)c1	n[9.04 µM]	x	x	n	x	x
COCCNC(=O)CCCn1c(SCc2ccccc2Cl)nc2c(sc3ccccc32)c1=O	u	x	n	9.2µM	x	n
Nc1ccccc1C#CC(=O)c1ccccc1	1.3µM	n	n	u	-102	3.5µM
CCOc1cc(C(=O)NC(C)CCc2ccccc2)cc(OCC)c1OCC (stereo not given)	u	n	n	n	n	n
O=C(CSc1nc2nc(-c3cccs3)cc(C(F)(F)F)c2c(=O)[nH]1)Nc1ccc(F)c(F)c1	6.51µM	n	n	4.11µM	n	u
CCN(C(=O)c1ccc2c(c1)N(Cc1cccc(Cl)c1)C(=O)c1ccccc1S2=O)c1ccccc1 (stereo not given)	u	x	n	16µM	x	u
CCOc1ccc(CCNC(=O)c2[nH]c3cc(OC)ccc3c2Sc2ccccc2)cc1OCC	u	x	n	n	x	n
Cc1c(C(=O)NCc2ccc3c(c2)OCO3)sc2nc(-c3ccc(F)cc3)cn12	u	n	n	16µM	n	n
Cc1ccc(NC(=O)COc2ccc3oc4c(c3c2)CCCC4)nc1	u	n	n	8.2µM	n	n
